In PubChem BioAssay (NCATS):
Inconclusive results are not listed. Where a call stands in place of a potency, no number is given. The source made the active and inactive calls. Calls come from the whole dose curve; as a rule, active = well fitted curve in the direction sought with a large enough effect; inconclusive = small, poorly fitted or top-dose-only effect, or another doubt; inactive = no such curve, though single readings can be large; an effect the other way counts as inactive or inconclusive.
Potency is the fitted concentration of half-maximal effect.

System: not listed separately
Experiment: qHTS of pediatric cancer cell lines to identify multiple opportunities for drug repurposing: Confirmatory screen for Rh41 cells (AID 1347123);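 note: 48 h compound exposure; nearly all actives have a fitted effect of over 60% in size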
Conditions: Rh41 rhabdomyosarcoma cells, viability/cytotoxicity qHTS; series mostly up to 45.9 µM
How it was run: (§1)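 Viability after 48 h compound treatment at 37C, 500-1,000 cells/well, read as ATP luminescence with CellTiter-Glo. Primary screens used 11-point (MIPE, 0.78 nM-46 µM) or 8-point (NPC, 0.59 nM-46 µM) final concentrations; follow-up screens used 11-point dilutions.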
With `S=C(SSC(=S)N1CCCCC1)N1CCCCC1` the Potency was 0.329 µM (active).
With `COC1=CC(C)=C[C@@H](C)[C@@H](O)[C@@H](C)CC(C)=CC=C[C@H](OC)[C@H]([C@@H](C)[C@@H](O)[C@H](C)[C@@]2(O)C[C@@H](O)[C@H](C)[C@@H](C(C)C)O2)OC1=O` the Potency was “inactive”.
With `O=[N+]([O-])c1c(Cl)c(Cl)cc(Cl)c1Cl` the Potency was “inactive”.
In the case of `COc1ccc2c(c1)CN(C)CC2c1ccc(Cl)c(Cl)c1` (configuration not stated), the Potency is reported as 18.5 µM (active).
In the case of `O=C(O)COc1nc(Cl)c(Cl)cc1Cl`, the Potency is reported as “inactive”.
For `COc1ccc(C(=O)c2c(C)n(CCN3CCOCC3)c3cc(I)ccc23)cc1`, the Potency was 9.27 µM (active).
With `Cc1c(N)nc([C@H](CC(N)=O)NC[C@@H](N)C(N)=O)nc1C(=O)N[C@H](C(=O)N[C@@H](C)[C@H](O)[C@@H](C)C(=O)N[C@@H](C(=O)NCCc1nc(-c2nc(C(=O)NCCC[S+](C)C)cs2)cs1)[C@@H](C)O)C(O[C@H]1O[C@H](CO)[C@H](O)[C@@H](O)[C@@H]1O[C@H]1O[C@H](CO)[C@@H](O)[C@H](OC(N)=O)[C@H]1O)c1cnc[nH]1` (some centres not stated) the Potency was “inactive”.

System: not listed separately
Experiment: qHTS of pediatric cancer cell lines to identify multiple opportunities for drug repurposing: Confirmatory screen for RD cells (AID 1347124);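 note: cells exposed to compound for 48 h before viability readout; nearly all actives have a fitted effect of over 65% in size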
Conditions: RD rhabdomyosarcoma cell viability; series mostly up to 45.9 µM
How it was run: as §1
With `CC[C@H]1C=CC=CC[C@@H](C)[C@H](O)[C@@](C)(O)C(=O)[C@@H](C)[C@H](O)[C@@H](C)C(=O)[C@@H](C)[C@H](O)[C@@H](C)C=CC(=O)O[C@@H]2[C@@H](C)[C@H](CC1)O[C@]1(CC[C@H](C)[C@H](C[C@@H](C)O)O1)[C@H]2C` the Potency was 4.14 µM (active).
For `O=[N+]([O-])c1c(Cl)c(Cl)cc(Cl)c1Cl`, the Potency was “inactive”.
In the case of `O=C(O)COc1nc(Cl)c(Cl)cc1Cl`, the Potency is reported as “inactive”.

System: not listed separately
Experiment: qHTS of pediatric cancer cell lines to identify multiple opportunities for drug repurposing: Confirmatory screen for Saos-2 cells (AID 1347127); note: nearly all actives have a fitted effect of over 60% in size
Conditions: Saos-2 osteosarcoma cell viability; series mostly up to 45.9 µM
How it was run: as §1
For `COc1cc([C@@H]2c3cc4c(cc3[C@@H](O)C3COC(=O)C32)OCO4)cc(OC)c1O` (some centres not stated), the Potency was “inactive”.
In the case of `COc1ccc2c(c1)CN(C)CC2c1ccc(Cl)c(Cl)c1` (configuration not stated), the Potency is reported as 23.3 µM (active).
With `Cc1c(N)nc([C@H](CC(N)=O)NC[C@@H](N)C(N)=O)nc1C(=O)N[C@H](C(=O)N[C@@H](C)[C@H](O)[C@@H](C)C(=O)N[C@@H](C(=O)NCCc1nc(-c2nc(C(=O)NCCC[S+](C)C)cs2)cs1)[C@@H](C)O)C(O[C@H]1O[C@H](CO)[C@H](O)[C@@H](O)[C@@H]1O[C@H]1O[C@H](CO)[C@@H](O)[C@H](OC(N)=O)[C@H]1O)c1cnc[nH]1` (some centres not stated) the Potency was “inactive”.

Target: N-terminal Xaa-Pro-Lys N-methyltransferase 1 (Homo sapiens) (UniProt Q9BV86)
Sequence (Q9BV86 whole entry, looked up): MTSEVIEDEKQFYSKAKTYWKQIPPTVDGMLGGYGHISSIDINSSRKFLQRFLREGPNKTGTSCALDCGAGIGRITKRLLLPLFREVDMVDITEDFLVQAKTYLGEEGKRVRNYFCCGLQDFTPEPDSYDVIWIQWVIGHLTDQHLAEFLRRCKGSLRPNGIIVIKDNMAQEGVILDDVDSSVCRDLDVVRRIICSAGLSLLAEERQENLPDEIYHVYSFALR
Experiment: qHTS Assay for Inhibitors of N-terminal methyltransferase 1 (NTMT1): LOPAC validation of the NTMT1 SAHH-coupled ThioGlo3 Assay (AID 1347143);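 note: SAH from peptide methylation measured as thiol fluorescence via SAHH coupling and ThioGlo3; nearly all actives have a fitted effect of over 70% in size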
Conditions: recombinant NTMT1, SAHH-coupled ThioGlo3 fluorescence; series mostly up to 114 µM
How it was run: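 Recombinant human NTMT1 (125nM) was pre-incubated 1 min at room temperature with compounds over a concentration range, then a mix of 100uM SAM, 10uM SAHH and 15uM ThioGlo3 (concentrations in added reagent) was added. ThioGlo3 fluorescence (ex 340/em 450nm) after 30 min was normalized to the initial reading.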
In the case of `O=C(O)[C@@H]1CCN1`, the Potency is reported as “inactive”.
With `C/C=C(/C)C(=O)O[C@H]1C(C)=C2[C@H]([C@@H]1OC(=O)CCCCCCC)[C@@](C)(OC(C)=O)C[C@H](OC(=O)CCC)[C@@]1(O)[C@H]2OC(=O)[C@@]1(C)O` the Potency was “inactive”.
For `CCCN(CCC)[C@@H]1CCc2ccc(O)cc2C1`, the Potency was “inactive”.
With `O=C(Cc1ccc(Cl)c(Cl)c1)N1CCCCC1CN1CCCC1` (configuration not stated) the Potency was “inactive”.
For `CCCCc1ccc(C(=O)O)nc1`, the Potency was “inactive”.
In the case of `S=C(NC1CCCCC1)N1CCC(c2cnc[nH]2)CC1`, the Potency is reported as “inactive”.
In the case of `NC(CCP(=O)(O)O)C(=O)O` (configuration not stated), the Potency is reported as “inactive”.
In the case of `CC(=O)NCCc1c[nH]c2ccccc12`, the Potency is reported as “inactive”.
With `CC1=NN=C(c2ccc(N)cc2)c2cc3c(cc2C1)OCO3` the Potency was 56.2 µM (active).
In the case of `CN1C2CCC1CC(OC(=O)c1cc(Cl)cc(Cl)c1)C2` (configuration not stated), the Potency is reported as “inactive”.
In the case of `O=C(O)CC[N+](=O)[O-]`, the Potency is reported as “inactive”.
With `COc1cc(C(O)CN)ccc1O` (configuration not stated) the Potency was “inactive”.
With `CC(=O)[C@H]1CCC2C3CC[C@H]4C[C@H](O)CC[C@]4(C)C3CC[C@@]21C` (some centres not stated) the Potency was “inactive”.
For `C#CCOC(=O)C1=CCCN(C)C1`, the Potency was “inactive”.
For `Clc1cnc(Oc2ccc(Oc3ncc(Cl)cc3Cl)cc2)c(Cl)c1`, the Potency was “inactive”.
With `CC(C)NC(C)Cc1ccc(I)cc1` (configuration not stated) the Potency was “inactive”.
In the case of `CCCN1CCC[C@H](c2cccc(O)c2)C1`, the Potency is reported as “inactive”.
In the case of `O=C(O)Cc1cnc[nH]1`, the Potency is reported as “inactive”.
With `C=CCN1CC[C@]23CCCCC2[C@H]1Cc1ccc(O)cc13` (some centres not stated) the Potency was “inactive”.
For `C[N+]1(C)C2CC(OC(=O)[C@H](CO)c3ccccc3)CC1C1OC12` (some centres not stated), the Potency was “inactive”.
With `COc1ccc2c(c[n+](C)c3c4cc5c(cc4ccc23)OCO5)c1OC` the Potency was 25.1 µM (active).
In the case of `NCCc1c[nH]c2ccccc12`, the Potency is reported as “inactive”.
With `O=C1CCCN1CC#CCN1CCCC1` the Potency was “inactive”.
With `CC[C@@H]1C(=O)OC[C@@H]1Cc1cncn1C` the Potency was “inactive”.

System: Zika virus NS2B-NS3 protease (unlinked)
Experiment: Optimization of GU AMC qHTS for Zika virus inhibitors: Unlinked NS2B-NS3 protease assay (AID 1347151); note: nearly all actives have a fitted effect of over 80% in size
Conditions: recombinant ZIKV NS2B-NS3 protease, fluorogenic AMC substrate; series mostly up to 52.5 µM
How it was run: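 Percent inhibition is derived from the 15-min change in AMC fluorescence, normalized against no-inhibitor and no-enzyme controls, then fitted to a 4-parameter Hill curve. Aprotinin was the intraplate control.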
For `O=C(O)[C@@H]1CCN1`, the Potency was “inactive”.
In the case of `CCCN(CCC)[C@@H]1CCc2ccc(O)cc2C1`, the Potency is reported as “inactive”.
For `O=C(Cc1ccc(Cl)c(Cl)c1)N1CCCCC1CN1CCCC1` (configuration not stated), the Potency was “inactive”.
In the case of `CCCCc1ccc(C(=O)O)nc1`, the Potency is reported as “inactive”.
For `S=C(NC1CCCCC1)N1CCC(c2cnc[nH]2)CC1`, the Potency was “inactive”.
For `NC(CCP(=O)(O)O)C(=O)O` (configuration not stated), the Potency was “inactive”.
For `CC(=O)NCCc1c[nH]c2ccccc12`, the Potency was “inactive”.
For `CN1C2CCC1CC(OC(=O)c1cc(Cl)cc(Cl)c1)C2` (configuration not stated), the Potency was “inactive”.
In the case of `O=C(O)CC[N+](=O)[O-]`, the Potency is reported as “inactive”.
For `COc1cc(C(O)CN)ccc1O` (configuration not stated), the Potency was “inactive”.
For `CC(=O)[C@H]1CCC2C3CC[C@H]4C[C@H](O)CC[C@]4(C)C3CC[C@@]21C` (some centres not stated), the Potency was “inactive”.
In the case of `C#CCOC(=O)C1=CCCN(C)C1`, the Potency is reported as “inactive”.
With `Clc1cnc(Oc2ccc(Oc3ncc(Cl)cc3Cl)cc2)c(Cl)c1` the Potency was “inactive”.
For `CC(C)NC(C)Cc1ccc(I)cc1` (configuration not stated), the Potency was “inactive”.
For `CCCN1CCC[C@H](c2cccc(O)c2)C1`, the Potency was “inactive”.
For `O=C(O)Cc1cnc[nH]1`, the Potency was “inactive”.
With `C=CCN1CC[C@]23CCCCC2[C@H]1Cc1ccc(O)cc13` (some centres not stated) the Potency was “inactive”.
For `COc1ccc2c(c[n+](C)c3c4cc5c(cc4ccc23)OCO5)c1OC`, the Potency was 29.9 µM (active).
For `NCCc1c[nH]c2ccccc12`, the Potency was “inactive”.
For `O=C1CCCN1CC#CCN1CCCC1`, the Potency was “inactive”.
